Bioassay records from PubChem.
hcGAS lum = Primary biochemical luminescence assay for human cyclic GMP-AMP synthase inhibitors; Q8N884; recombinant h-cGAS, ATP depletion, Kinase-Glo luminescence; inhibition, % at 12.5 µM; 290,000 tested, 0.081% active; AID 1259398, 2018;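 note: 0% = vehicle reaction and 100% = reaction without DNA for no activity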
NPYLR7 agonist = agonists of mosquito NPYLR7 receptor, primary screen, cell-based, Aedes aegypti, calcium fluorescence, mosquito biting behavior. HEK293T NPYLR7/Galpha15, GCaMP6s calcium fluorescence. 270,000 tested, 0.15% active. Aedes aegypti neuropeptide Y-like receptor 7 (NPYLR7). activation, % at 10 µM. AID 1259423, 2018; in the data active = activation above about 40%;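 note: 0% = vehicle and 100% = reference agonist at the receptor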
mcGAS inh = cyclic GMP-AMP synthase inhibitors, mouse, primary biochemical chemiluminescence; recombinant cGAS, Kinase-Glo ATP depletion luminescence; inhibition, % at 12.5 µM; 160,000 tested, 0.15% active; AID 1259399, 2018;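 note: 0% = negative control wells and 100% = reference inhibitor with no enzyme activity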
Target sequence (Q8C6L5 whole entry, looked up): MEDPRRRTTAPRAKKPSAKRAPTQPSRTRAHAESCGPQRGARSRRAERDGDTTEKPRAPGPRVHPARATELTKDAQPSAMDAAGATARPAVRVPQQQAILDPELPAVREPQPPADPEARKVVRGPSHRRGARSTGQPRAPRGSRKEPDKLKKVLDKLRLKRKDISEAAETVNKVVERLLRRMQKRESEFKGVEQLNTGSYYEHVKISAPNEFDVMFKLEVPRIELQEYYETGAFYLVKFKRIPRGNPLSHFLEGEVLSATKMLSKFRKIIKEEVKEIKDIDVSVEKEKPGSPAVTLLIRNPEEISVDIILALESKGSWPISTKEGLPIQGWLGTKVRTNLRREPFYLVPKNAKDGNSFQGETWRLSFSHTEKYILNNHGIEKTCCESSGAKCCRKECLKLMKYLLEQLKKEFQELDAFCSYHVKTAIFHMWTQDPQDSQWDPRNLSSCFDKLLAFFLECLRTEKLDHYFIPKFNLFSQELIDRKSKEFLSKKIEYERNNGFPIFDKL
* hit, by the source's call; nt = not tested or not shown; ! = not active in a repeat. This is a sample that favours compounds with a hit; in the whole collection about 0.3% have one here. Cut-off read from the data, not from the text of the source, unless noted: active = inhibition above about 40%; inactive = the rest.

SMILES	hcGAS lum	NPYLR7 agonist	mcGAS inh
COc1ccc(F)cc1-c1nccc2[nH]nc(-c3cccnc3)c12	-5	3	-5
Oc1[nH]c(=S)sc1C=Nc1ccccc1	7	-1	57*
CC1CCCCN1C(=O)C(NC(=O)c1cccs1)C1CCN(C(=O)C2CC2)CC1 (configuration not stated)	-7	8	-6
O=C(CCl)N1N=C(c2ccc(Cl)cc2)CC1c1ccco1 (configuration not stated)	-7	-5	52*
C=CCOCC(O)CN(Cc1ccc2c(c1)OCO2)Cc1ccc(C)s1 (configuration not stated)	-4	19	83*
Cc1ccc(Cn2nc(C)c(C(=O)N3CCNC(=O)C3)c2C)cc1	-12	7	-7
Cc1onc(-c2ccccc2Cl)c1C(=O)NC(c1ccccc1)c1ccccc1	-1	-2	-5
CCOc1cc(/C=C2/NC(=S)NC2=O)cc(Br)c1O	4	52*	5
CCOCCCN(CC(=O)N(CCOC)Cc1cccn1C)C(=O)c1ccc(Br)cc1	-8	1	-6
COc1ncccc1NC(=O)N(CCN1CCOCC1)C1CCCC1	-4	2	nt
c1ccc(C2=Nc3ncnn3C(c3ccccc3)C2)cc1 (configuration not stated)	5	1	1
C(/C=C/CC=Nc1ccccc1)=Nc1ccccc1	-5	66*	-7
CCCCN1CCC(COC(=O)c2cc(Cl)c(N)c3c2OCCO3)CC1	-1	-2	91*
C=CCOc1c(I)cc(/C=N\NC(=O)COc2nc(C)cc(COC)c2C#N)cc1I	3	-2	-1
COc1ccc(CNC(=O)c2sc3nc4c(c(C(F)(F)F)c3c2N)CN(C(C)=O)CC4)cc1	-5	-7	nt
Cc1cc(C)c(-c2cc(C(=O)N(CCC(=O)NCCN(C)C)Cc3ccccc3)no2)c(C)c1	-4	16	nt
COc1ccc2ccccc2c1/C=C1\N=C(c2ccccc2)OC1=O	1	-2	nt
COCc1c(Br)c(C)nc(OCC(=O)N/N=C\c2cc(I)c(OCc3ccccc3)c(OC)c2)c1C#N	-2	4	-5
O=C1NC(=S)S/C1=C\c1ccc(-c2ccccc2C(=O)O)o1	66*	15	83*
Cc1ccc(Cl)cc1NC(=O)Cn1c2ccccc2c(=O)c2ccccc21	1	-1	nt
CCOC=C(C#N)c1nc(C)cs1	-3	84*	nt
CCCOc1ccc(C=O)c(O)c1	2	1	nt
O=C(C(Cl)=CNc1nccs1)C(F)(F)F	-4	-7	nt
N#CC(=Cc1ccc(OC(F)F)cc1)C(=O)O	-2	0	49*
CNC(=O)c1cnc(/C=C/c2cc(OC)c3c(c2)OCCO3)s1	3	-7	nt
SMILES	hcGAS lum	NPYLR7 agonist	mcGAS inh
CN1C(=C2C(=O)CC(C)(C)CC2=O)Sc2ccccc21	4	1	nt
CC1=C(C(=O)OCC(C)C)C(c2ccccc2[N+](=O)[O-])NC(=O)N1C (configuration not stated)	-7	-1	-5
COc1cc(CNCCN(C)C)cc2c1OCO2	-7	2	-4
O=C(OCc1cc2c(cc1Br)OCO2)c1cccc(O)c1	-14	0	nt
CSc1nnc(C(C)NC(=O)OC(C)(C)C)o1 (configuration not stated)	-7	10	-7
CCOC(=O)N1CCC(NC(=O)c2sc3nc4c(c(C(F)(F)F)c3c2N)CC(C)CC4)CC1 (configuration not stated)	-6	62*	-4
O=C(O[C@@H]1Cc2c(O)cc(O)cc2O[C@@H]1c1cc(O)c(O)c(O)c1)c1cc(O)c(O)c(O)c1	73*!	-10	nt
CCN1C(=O)/C(=C\c2ccc(-c3ccccc3C(=O)O)o2)N(CC)C1=S	-7	-1	-8
N#CC1C(=N)Oc2cc(O)ccc2C1c1cccs1 (configuration not stated)	-4	11	-1
C=CCN1C(=O)C(Cc2ccc(OC)cc2)S/C1=N\N=C/c1ccco1 (configuration not stated)	-5	2	-6
O=C1SC(Nc2ccc(I)cc2)C(=O)N1c1ccccc1 (configuration not stated)	-3	63*	-2
Brc1cc2c(cc1CSc1nnnn1C1CC1)OCCO2	-3	7	nt
O=C(c1cccs1)N1CCN(S(=O)(=O)c2ccc3c(c2)OCCCO3)CC1	6	3	-2
O=C(/C=C/c1ccc2c(c1)OCO2)NN1CC2CCCC2C1 (configuration not stated)	-1	-3	0
CCN(CC)Cc1c(O)cc(C)c2c1O/C(=C\c1cc3ccccc3o1)C2=O	-2	70*	-2
CCOC(=O)c1c(-c2ccccc2)csc1N=Cc1nc(-c2ccccc2)oc1O	-6	97*	-8
Cc1cccc(CN2CCN(c3ccc(Cl)cc3)C(=O)C2C)c1 (configuration not stated)	-3	-1	74*
COC(=O)c1ccc(/C=C2/SC(=S)N(C(C(=O)O)C(C)C)C2=O)cc1 (configuration not stated)	-3	-2	-7
COc1ccc(-n2ccnc2-c2ccc(C#CC(C)(C)O)cc2)cn1	-8	57*	nt
CN(CC1COc2ccccc2O1)C(=O)CN1C(=O)c2ccccc2S1(=O)=O (configuration not stated)	-6	2	nt
N#CC1C(=N)Oc2cc(N)ccc2C1c1ccc(Cl)cc1Cl (configuration not stated)	-7	6	nt
COc1ccccc1-n1c(SCC(=O)O)nnc1C1CC(=O)N(C)C1 (configuration not stated)	-2	1	-13
O=C(O)C(Cc1ccccc1)N1C(=O)/C(=C/c2ccc([N+](=O)[O-])cc2)SC1=S (configuration not stated)	2	6	54*
O=C(COc1ccc(Cl)cc1Cl)N=Nc1c(O)[nH]c2ccccc12	2	-7	-6
O=C(O)Cc1cc(I)c(Oc2cc(I)c(O)c(I)c2)c(I)c1	68*	nt	94*
Fc1ccc(C2=Nn3cc(-c4ccccc4)nc3SC2)cc1	-5	8	nt
CCN(CC)c1ccc(CN(CCOC)C(=O)c2ccco2)c(OS(=O)(=O)CC)c1	-8	5	-5
